# Source: PubChem BioAssay (Tox21)
# “And” between values parts separate entries of the source, which are not always exact repeats. Equal values may be shown once. Records with an inconclusive call do not appear. A call without a number means that no potency is given here. More than one record can exist for a structure, and the calls need not agree. The source made the active and inactive calls. Unless noted, calls come from the whole dose curve; as a rule, active = well fitted curve in the direction sought with a large enough effect in the repeat runs; inconclusive = weak or mixed curves; inactive = no such curve, though single readings can be large; an effect the other way counts as inactive or inconclusive.
# What was measured:
# [1] = qHTS assay to identify small molecule antagonists of the glucocorticoid receptor (GR) signaling pathway - cell viability counter screen (AID 720693); note: nearly all actives have a fitted effect of over 55% in size; note: potency is the fitted concentration of half-maximal effect
# [2] = qHTS assay for identifying genotoxic compounds that show differential cytotoxicity against isogenic chicken DT40 cell lines with known DNA damage response pathways - wild type cell line (AID 743012); note: nearly all actives have a fitted effect of over 60% in size; note: potency is the fitted concentration of half-maximal effect
# Outline: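 Endpoint: CellTiter-Glo luminescence, 30 min RT. Cells: wild type DT40, 300/well. Exposure: compounds in DMSO, 40 h, 37 C/5% CO2, after ~0.5 h pre-incubation.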
# [3] = qHTS assay for identifying genotoxic compounds that show differential cytotoxicity against isogenic chicken DT40 cell lines with known DNA damage response pathways - Rev3 mutant cell line (AID 743014); note: nearly all actives have a fitted effect of over 55% in size; note: potency is the fitted concentration of half-maximal effect
# [4] = qHTS assay to identify small molecule antagonists of the androgen receptor (AR) signaling pathway using the MDA cell line - cell viability counter screen (AID 743041; note: nearly all actives have a fitted effect of over 45% in size; note: potency is the fitted concentration of half-maximal effect)
# Outline: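 qHTS viability read-out; MDA-kb2 AR-luc; R1881-stimulated; 16 h exposure at 37C, 0% CO2; CellTiter-Fluor, 30 min; fluorescence intensity.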
# [5] = qHTS assay to identify small molecule antagonists of the thyroid receptor (TR) signaling pathway - cell viability counter screen (AID 743064); note: nearly all actives have a fitted effect of over 50% in size; note: potency is the fitted concentration of half-maximal effect
# Outline: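 In rat pituitary GH3.TRE-Luc reporter cells co-exposed to compound and 1 nM T3 for 23.5 h, cytotoxicity was assessed with CellTiter-Fluor in the same wells, read by fluorescence.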
# [6] = system: thyroid hormone receptor (rat, GH3 cells); test: qHTS assay to identify small molecule agonists of the thyroid receptor (TR) signaling pathway (AID 743066; calls by dose curve)
# [7] = qHTS assay to identify small molecule antagonists of the estrogen receptor alpha (ER-alpha) signaling pathway - cell viability counter screen (AID 743074; calls by dose curve; note: nearly all actives have a fitted effect of over 45% in size; note: potency is the fitted concentration of half-maximal effect)
# [8] = qHTS assay to identify small molecule antagonists of the estrogen receptor alpha (ER-alpha) signaling pathway using the BG1 cell line - cell viability counter screen (AID 743081);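 note: compound given together with 17beta-estradiol as the ER stimulus; nearly all actives have a fitted effect of over 45% in size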; note: potency is the fitted concentration of half-maximal effect
# [9] = qHTS assay to identify aromatase inhibitors - cell viability counter screen (AID 743084);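 note: cells stimulated with testosterone during compound exposure; nearly all actives have a fitted effect of over 55% in size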; note: potency is the fitted concentration of half-maximal effect
# [10] = qHTS assay to identify small molecule antagonists of the androgen receptor (AR) signaling pathway - cell viability counter screen (AID 743033; note: nearly all actives have a fitted effect of over 45% in size; note: potency is the fitted concentration of half-maximal effect)
# [11] = qHTS assay to identify small molecule antagonists of the thyroid receptor (TR) signaling pathway (AID 743065); note: nearly all actives have a fitted effect of over 55% in size; note: potency is the fitted concentration of half-maximal effect
# Outline: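 GH3.TRE-Luc rat pituitary cells carrying two TR response elements driving luciferase were plated for 4 h, given compound plus 1 nM T3 (final), and incubated 23.5 h at 37 C. ONE-Glo luminescence measured reporter inhibition; CellTiter-Fluor fluorescence tracked cytotoxicity.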
# Aromatase (Homo sapiens) = Aromatase (Homo sapiens) (UniProt P11511); test: qHTS assay to identify aromatase inhibitors (AID 743083); note: nearly all actives have a fitted effect of over 55% in size; note: potency is the fitted concentration of half-maximal effect
# Sequence of Aromatase (Homo sapiens) (P11511 whole entry, looked up): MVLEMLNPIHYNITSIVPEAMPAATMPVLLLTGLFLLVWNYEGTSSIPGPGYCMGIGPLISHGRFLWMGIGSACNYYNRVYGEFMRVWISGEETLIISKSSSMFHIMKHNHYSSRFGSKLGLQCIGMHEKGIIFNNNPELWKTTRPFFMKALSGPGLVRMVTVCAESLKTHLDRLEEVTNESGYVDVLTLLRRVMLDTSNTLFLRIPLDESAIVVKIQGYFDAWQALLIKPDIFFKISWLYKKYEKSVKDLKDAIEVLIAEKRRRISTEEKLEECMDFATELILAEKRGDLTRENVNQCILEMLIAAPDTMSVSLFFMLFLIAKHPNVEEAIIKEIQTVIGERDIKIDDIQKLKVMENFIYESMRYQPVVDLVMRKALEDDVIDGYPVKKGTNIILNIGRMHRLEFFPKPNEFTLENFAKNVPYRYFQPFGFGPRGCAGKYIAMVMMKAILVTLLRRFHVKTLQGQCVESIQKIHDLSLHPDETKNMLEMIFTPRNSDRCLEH
# [12] = target: Estrogen receptor (Homo sapiens) (UniProt P03372); test: qHTS assay to identify small molecule antagonists of the estrogen receptor alpha (ER-alpha) signaling pathway (AID 743069; active = well fitted curve in the direction sought with a large enough effect in the signal ratio in the repeat runs, not every such curve was filed as active; the % refers to the signal ratio)
# Sequence of Estrogen receptor (Homo sapiens) (P03372 whole entry, looked up): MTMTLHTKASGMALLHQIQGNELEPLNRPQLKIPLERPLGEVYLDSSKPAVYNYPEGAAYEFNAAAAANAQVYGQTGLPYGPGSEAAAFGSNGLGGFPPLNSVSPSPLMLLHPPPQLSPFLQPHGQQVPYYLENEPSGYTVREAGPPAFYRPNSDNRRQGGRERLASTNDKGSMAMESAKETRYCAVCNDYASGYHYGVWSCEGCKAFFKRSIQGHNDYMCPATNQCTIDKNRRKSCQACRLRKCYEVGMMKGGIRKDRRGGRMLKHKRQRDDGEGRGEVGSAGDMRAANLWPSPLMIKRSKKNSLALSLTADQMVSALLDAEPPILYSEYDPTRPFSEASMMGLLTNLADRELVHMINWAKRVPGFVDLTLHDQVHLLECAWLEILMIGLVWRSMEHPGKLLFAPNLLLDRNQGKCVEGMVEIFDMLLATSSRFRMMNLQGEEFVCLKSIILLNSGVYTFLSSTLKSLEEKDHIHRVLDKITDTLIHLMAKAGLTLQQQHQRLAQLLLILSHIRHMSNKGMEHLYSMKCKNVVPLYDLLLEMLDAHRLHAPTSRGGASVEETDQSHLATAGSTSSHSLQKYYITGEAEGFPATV
# Outline: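 Screening used a UAS-driven beta-lactamase reporter integrated into HEK293 cells expressing ER-alpha, stimulated with 17beta-estradiol alongside test compounds over 18 hr at 37C; signal came from LiveBLAzer B/G FRET fluorescence.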
# [13] = target: Estrogen receptor (Homo sapiens) (UniProt P03372); test: qHTS assay to identify small molecule agonists of the estrogen receptor alpha (ER-alpha) signaling pathway (AID 743075; calls by dose curve)
# [14] = target: Estrogen receptor (Homo sapiens) (UniProt P03372); test: qHTS assay to identify small molecule agonists of the estrogen receptor alpha (ER-alpha) signaling pathway using the BG1 cell line (AID 743079); note: nearly all actives have a fitted effect of over 20% in size
# [15] = qHTS assay for identifying genotoxic compounds that show differential cytotoxicity against isogenic chicken DT40 cell lines with known DNA damage response pathways - Rad54/Ku70 mutant cell line (AID 743015); note: potency is the fitted concentration of half-maximal effect; nearly all actives have a fitted effect of over 60% in size
# [16] = target: Androgen receptor (Homo sapiens) (UniProt P10275); test: qHTS assay to identify small molecule agonists of the androgen receptor (AR) signaling pathway using the MDA cell line (AID 743040; note: nearly all actives have a fitted effect of over 20% in size)
# Sequence of Androgen receptor (Homo sapiens) (P10275 whole entry, looked up): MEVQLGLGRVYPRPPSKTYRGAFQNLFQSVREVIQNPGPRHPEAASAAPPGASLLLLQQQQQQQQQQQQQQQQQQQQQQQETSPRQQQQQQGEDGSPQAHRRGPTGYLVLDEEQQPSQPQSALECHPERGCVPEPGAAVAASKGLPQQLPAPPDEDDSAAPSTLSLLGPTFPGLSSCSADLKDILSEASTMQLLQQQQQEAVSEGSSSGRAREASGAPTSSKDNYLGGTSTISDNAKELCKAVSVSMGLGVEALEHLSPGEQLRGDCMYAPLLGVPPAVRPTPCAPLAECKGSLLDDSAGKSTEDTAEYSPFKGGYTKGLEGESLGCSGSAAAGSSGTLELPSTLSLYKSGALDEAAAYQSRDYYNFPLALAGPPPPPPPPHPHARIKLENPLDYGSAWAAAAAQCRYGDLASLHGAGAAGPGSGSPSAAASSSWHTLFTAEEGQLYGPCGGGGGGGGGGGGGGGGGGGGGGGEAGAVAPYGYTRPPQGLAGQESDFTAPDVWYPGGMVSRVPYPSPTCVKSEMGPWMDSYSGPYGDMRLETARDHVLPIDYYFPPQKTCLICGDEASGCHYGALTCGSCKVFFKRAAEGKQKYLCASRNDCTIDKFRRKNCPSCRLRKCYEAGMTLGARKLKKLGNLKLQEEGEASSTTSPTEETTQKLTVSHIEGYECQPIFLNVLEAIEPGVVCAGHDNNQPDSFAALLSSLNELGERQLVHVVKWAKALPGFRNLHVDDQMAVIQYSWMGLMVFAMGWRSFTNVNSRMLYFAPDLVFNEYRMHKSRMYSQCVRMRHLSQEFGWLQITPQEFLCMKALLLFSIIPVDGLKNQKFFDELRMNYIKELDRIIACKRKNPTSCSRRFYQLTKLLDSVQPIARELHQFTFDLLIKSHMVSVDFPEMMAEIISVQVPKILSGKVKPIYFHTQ
# Outline: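 Agonist activity is measured as luciferase luminescence in human MDA-kb2 cells whose MMTV reporter responds to both AR and GR. Compounds in DMSO incubate 16 h at 37C, 0% CO2, and ONE-Glo is read after 30 min.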
# [17] = target: Androgen receptor (Homo sapiens) (UniProt P10275); test: qHTS assay to identify small molecule antagonists of the androgen receptor (AR) signaling pathway using the MDA cell line (AID 743042; note: nearly all actives have a fitted effect of over 55% in size; note: potency is the fitted concentration of half-maximal effect)
# Outline: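 MDA-kb2 cells (human breast carcinoma, stably carrying an MMTV-luciferase reporter responsive to AR and GR) were plated at 3,000 cells/well and preincubated 5 hr at 37C, then given compound plus R1881 agonist for 16 h. ONE-Glo luminescence was read.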
# [18] = target: Androgen receptor (Homo sapiens) (UniProt P10275); test: qHTS assay to identify small molecule agonists of the androgen receptor (AR) signaling pathway (AID 743036; active = well fitted activation curve with a large enough effect in the signal ratio in the repeat runs, with a control signal flat, not every such curve was filed as active; the % refers to the signal ratio)
# Outline: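 Cell-based FRET reporter assay: HEK293 line with a UAS-beta-lactamase construct, compounds added in DMSO, 16 h exposure at 37C, then 2 h substrate step at room temperature and fluorescence intensity read.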
# [19] = qHTS assay to identify small molecule antagonists of the estrogen receptor alpha (ER-alpha) signaling pathway using the BG1 cell line (AID 743080; calls by dose curve;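 note: BG1 cells stimulated with 17beta-estradiol alongside compound; series mostly up to about 70 µM; nearly all actives have a fitted effect of over 25% in size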)
# Outline: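 BG1-Luc-4E2 cells (endogenous full-length ER-alpha, 4xERE luciferase) hormone-starved 5 days in charcoal-stripped FBS, plated 4,000/well for 24 h, then compound plus 17beta-estradiol for 21.5 h at 37 C; ONE-Glo luminescence read.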
SMILES,Potency [1],Potency [2],Potency [3],Potency [4],Potency [5],outcome [6],Potency [7],Potency [8],Potency [9],Potency [10],Potency [11],Potency (Aromatase (Homo sapiens)),Potency [12],Potency [13],Potency [14],Potency [15],Potency [16],Potency [17],Potency [18],Potency [19]
CN(C)c1ccc(N=Nc2ccccc2)cc1,inactive,inactive,inactive,inactive,inactive,inactive,inactive,61.2 µM (active),54.5 µM (active),–,–,–,–,–,–,–,–,–,–,–
O=[N+]([O-])c1cc(C(F)(F)F)c(Cl)c([N+](=O)[O-])c1Cl,12.3 µM (active),0.386 µM (active),0.486 µM (active),54.5 µM (active),0.611 µM (active),–,54.9 µM (active),61.1 µM (active),3.06 µM (active),21.9 µM (active),0.386 µM (active),1.22 µM (active),–,–,–,–,–,–,–,–
CC(=O)c1cc(C(C)(C)C)cc2c1CCC2(C)C,inactive,inactive,inactive,inactive,43.3 µM (active),inactive,–,inactive,–,inactive,48.6 µM (active),68.6 µM (active),inactive,inactive,inactive,–,–,–,–,–
CCC(C)c1cc([N+](=O)[O-])cc([N+](=O)[O-])c1OC(=O)C=C(C)C (centres undefined),inactive,21.7 µM (active),27.3 µM (active),–,–,inactive,inactive,inactive,24.3 µM (active),–,21.7 µM (active),48.6 µM (active),–,–,–,19.3 µM (active),inactive,–,–,–
Cc1cc(C(C)(C)c2cc(C)c(O)c(C)c2)cc(C)c1O,42.2 µM (active),52.7 µM (active),26.4 µM (active),–,23.5 µM (active),inactive,–,inactive,26.4 µM (active),26.6 µM (active),11.8 µM (active),16.7 µM (active),–,–,–,–,inactive,29.6 µM (active),–,–
CC[C@H]1C[C@@H]2C[C@H]3c4[nH]c5ccc(OC)cc5c4CCN(C2)[C@@H]13,inactive,23.9 µM (active),47.7 µM (active),inactive,60.1 µM (active),inactive,inactive,inactive,inactive,inactive,30.1 µM (active),inactive,–,inactive,inactive,–,inactive,inactive,inactive,inactive
CC(C)Oc1cccc(NC(=O)c2ccccc2C(F)(F)F)c1,inactive,15.4 µM (active),15.4 µM (active),–,–,inactive,–,–,inactive,inactive,–,–,inactive,inactive,inactive,–,–,–,–,inactive
CC(C)(C)OO,inactive,inactive,inactive,inactive,inactive,inactive,inactive,inactive,inactive,inactive,inactive,inactive,–,–,–,–,inactive,inactive,inactive,–
CC(=O)[O-].[Tl+],inactive,2.75 µM (active),1.73 µM (active),–,–,inactive,–,inactive,inactive,–,–,61.5 µM (active),–,–,–,–,–,–,–,–
Clc1ccc(C(c2ccc(Cl)cc2)C(Cl)(Cl)Cl)cc1,inactive,18.8 µM (active) and 24.3 µM (active),10.6 µM (active) and 7.75 µM (active) and 6.86 µM (active),–,18.8 µM (active) and 30.9 µM (active) and 30.6 µM (active),inactive,inactive,inactive,inactive,inactive,18.8 µM (active) and 30.9 µM (active) and 24.3 µM (active),inactive,–,–,–,23.7 µM (active) and 19.3 µM (active),–,–,–,–
O=[N+]([O-])O.O=[N+]([O-])O.[Cd],inactive,43.3 µM (active),27.3 µM (active),inactive,–,–,inactive,–,–,–,–,inactive,–,–,–,–,–,–,–,–
CN(C)C(=S)S,inactive,1.36 µM (active) and 1.37 µM (active),1.21 µM (active) and 1.72 µM (active),–,inactive and 27.1 µM (active) and 2.73 µM (active),–,inactive,inactive,14 µM (active) and 764 nM (active) and 4.86 µM (active),15.8 µM (active) and 1.54 µM (active) and 9.77 µM (active),–,8.81 µM (active) and 607 nM (active) and 1.72 µM (active),–,–,–,–,–,–,–,–
Clc1ccc(C(Cl)(Cl)Cl)c(Cl)c1,inactive,inactive,inactive,–,inactive,inactive,inactive,inactive,inactive,inactive,inactive,–,–,–,–,–,–,–,–,–
ClC1=C(Cl)C2(Cl)C3C(Cl)C=CC3C1(Cl)C2(Cl)Cl (centres undefined),inactive,inactive and 48.6 µM (active),30.6 µM (active),–,30.8 µM (active) and 54.5 µM (active),inactive,–,inactive,inactive,inactive,43.5 µM (active) and 54.5 µM (active),68.6 µM (active),inactive,inactive,inactive,–,–,–,–,inactive
CC1(C)[C@H](C(=O)O[C@H](C#N)c2cccc(Oc3ccccc3)c2)[C@@H]1/C=C(\Cl)C(F)(F)F,inactive,50.5 µM (active),50.5 µM (active),inactive,inactive,inactive,inactive,inactive,inactive,–,–,inactive,–,–,–,–,–,–,–,–
c1ccc2c(c1)OCC(C1=NCCN1)O2 (centres undefined),inactive,5.31 µM (active),7.5 µM (active),–,7.5 µM (active),–,inactive,inactive,–,inactive,7.5 µM (active),26.6 µM (active),–,inactive,–,8.41 µM (active),–,–,–,inactive
